# CBX7 AlphaScr – CBX7 inhibition, primary AlphaScreen; O95931; AlphaScreen His6-CBX7 / biotin-H3K27me3 peptide binding; stronger effect = lower value; normalised signal (fraction of DMSO) (test concentration not listed); 1.1% of 66,000 active; AID 1224903; in the data active = normalised signal below about 0.5
# Target sequence (O95931 whole entry, looked up): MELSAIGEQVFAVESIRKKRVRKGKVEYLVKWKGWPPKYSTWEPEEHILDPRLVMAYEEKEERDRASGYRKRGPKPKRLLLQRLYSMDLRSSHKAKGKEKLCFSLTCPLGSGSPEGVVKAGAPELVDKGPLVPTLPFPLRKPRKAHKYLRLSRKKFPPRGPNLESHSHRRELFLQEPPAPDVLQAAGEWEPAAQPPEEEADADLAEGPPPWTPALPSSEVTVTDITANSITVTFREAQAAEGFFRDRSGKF
# * = called active by the depositor; ! = a repeat was not active. Shown is part of a subset that was picked to be rich in hits.
SMILES,CBX7 AlphaScr
CCCOc1ccc(C(O)(CC)CCN2CCCCC2)cc1 (stereo not given),1
COc1ccc(-c2cc3c(n2-c2ccccc2)CC(C)(C)CC3=O)cc1,0.79
O=C(CN1CCCC1)NC1(Cc2ccc(O)cc2)CCCCC1,0.93
Cc1ccccc1C(=O)Nc1cccc(-c2nc3ncccc3o2)c1,1
CCOc1ccc2c(c1)c(=O)c(S(=O)(=O)c1ccccc1)cn2CC(=O)Nc1ccccc1C,1
c1ccc2[nH]c(-c3c[nH]c4ccccc34)nc2c1,0.86
O=C(Nc1cccc(-c2cn3ccccc3n2)c1)c1ccc(Cl)cc1,1
CCN1CCCc2cc(CN(CCN3CCOCC3)C(=O)Nc3ccc(Cl)cc3)ccc21,0.63
COc1ccc(C(=O)NCCc2c(C)[nH]c3ccc(OCc4ccccc4)cc23)cc1OC,0.52
COc1ccccc1Nc1nc(-c2sc(N)nc2C)cs1,0.37*
CCOC(=O)c1cnc2c(C)cc(C)cc2c1Nc1ccc(F)cc1,1.2
CCOc1ccccc1CNC(=O)CCc1cn(C)c2ccccc12,0.84
Brc1ccc(Nc2nc(-c3ccc(Br)cc3)cs2)cc1,0.66
CCOc1cc(-c2nc3ccccn3c2N)ccc1O,0.85
Cc1ccc2c(c1)NC(=O)C(CC(=O)NCC(C)c1ccccc1)O2 (stereo not given),0.99
COCc1nnc(NC(=O)c2ccc(S(=O)(=O)N(C)Cc3ccccc3)cc2)o1,0.88
Cc1cccc(Nc2nc(-c3ccc(Cl)cc3)cs2)c1,0.76
Cc1c(C(=O)NCCC(C)C)oc2ccc(S(=O)(=O)N3CCC4(CC3)OCCO4)cc12,1.2
CCCCCOc1ccc(-c2ccc(C#N)cc2)cc1,1.6
Cc1ccc2c(c1)c1c(n2CC(O)CN2CCCCC2C)CCCC1 (stereo not given),0.82
Cc1ccc(C)c(-c2csc(Nc3ccc(S(=O)(=O)Nc4cc(C)on4)cc3)n2)c1,0.9
COc1ccc(C(CC(=O)c2ccco2)Sc2cccc3cccnc23)cc1OC (stereo not given),0.005*
CCc1cc2c(=O)c(-c3nc4ccccc4n3C)c(C)oc2c(CN2CCCCC2)c1O,0.99
COc1ccc(-c2csc(NC(=O)c3ccccc3)n2)cc1,1
O=C(CC(C(=O)N1CCc2ccccc21)n1ccnc1)NCCN1CCCCCC1 (stereo not given),0.34*
SMILES,CBX7 AlphaScr
CC(C)CCNC(=O)CN1C(=O)COc2ccc(S(=O)(=O)N3CCCC3)cc21,0.94
COc1ccccc1-c1c(C)nn2c(NCc3ccccn3)cc(C)nc12,0.39*
Oc1ccccc1-c1nc(/C=C/c2ccccc2F)nn1-c1ccccc1,0.97
Cc1ccc(-n2c(-c3ccccc3)cc3c2CC(C)(C)CC3=O)cc1Cl,0.82
Fc1cccc(Nc2nc(-c3ccccc3F)nc3ccccc23)c1,1.1
O=C(Nc1ccc(Cl)c(Cl)c1)Nc1cccc2cccnc12,0.98
CCOc1cccc(CNc2ccc3[nH]c(=O)[nH]c3c2)c1OCc1ccc(Cl)cc1,0.44*
Cc1ccc(NC(=O)C(Cc2ccccc2)NS(=O)(=O)c2ccc3c(c2)CCC(=O)N3)cc1Cl (stereo not given),1.1
CCOC(=O)CCCCC(=O)c1[nH]c(=O)[nH]c1CSc1nnc2c(n1)[nH]c1ccccc12,0.42*
Cc1ccc(C(C)C)c(OCC(O)CN2CCN(c3ccc(F)cc3)CC2)c1 (stereo not given),0.88
N#CCCN(C(=O)Cn1ncc2c1-c1ccccc1OC2)c1ccccc1,1.1
CCOc1ccc2nc(N3CCCC(C(=O)NCCCN4CCOCC4)C3)sc2c1 (stereo not given),0.99
COc1ccc(-c2nc(C(=O)NC(C)CCc3ccccc3)c(C)o2)cc1OC (stereo not given),0.96
CCCCc1nc2ccccc2c(NC(=O)CN2CCN(C(=O)c3ccco3)CC2)c1CCC,0.96
Cn1c2ccccc2c2c(C(=O)NCc3cccnc3)cn(C3CCCCC3)c(=O)c21,0.99
CCN1CCN(CCCNC(=O)COc2ccc3c(c2)C(=O)CC(C)(C)O3)CC1,0.45*
CCCn1cnc2cc(NCc3cccc(OC)c3O)ccc21,0.91
O=c1[nH]c2ccc(NCc3ccc(F)cc3)cc2[nH]1,0.92
Cc1cccc2nc(-c3ccsc3)c(Nc3ccc(C(C)C)cc3)n12,0.81
CCC(=C(c1ccc(OC)cc1)c1ccc(OC)cc1)c1cn(CC(O)CN2CCN(C)CC2)c2ccccc12 (stereo not given),0.35*
C=CCn1c(C2CC(=O)N(c3cc(C)ccc3C)C2)nc2ccccc21 (stereo not given),1.1
COc1ccccc1C(CCNCc1ccc(OC(C)C)cc1)c1ccc2c(c1)OCO2 (stereo not given),0.17*
COc1ccccc1-c1csc(NC(=O)c2ccc(S(=O)(=O)N(C)c3ccccc3)cc2)n1,0.97
COc1ccc(CCNC(=O)CCc2cn(C)c3ccccc23)cc1OC,1
Cn1c(SCc2nc(-c3ccc(Br)cc3)no2)nnc1-c1cccs1,0.93
COc1ccc(-c2nnc(NC(=O)c3ccc(S(=O)(=O)N4CCOCC4)cc3)o2)c(OC)c1,0.58
CC(C)CCNC(=O)c1ccc2c(c1)N(Cc1ccc(F)cc1)C(=O)c1ccccc1S2(=O)=O,1
Cn1c(=O)c(Cc2cccc(F)c2)nc2ccccc21,0.95

# Screening data deposited in PubChem BioAssay by Bradner/Qi Labs at DFCI.
